Screening data: PubChem, National Center for Advancing Translational Sciences (NCATS)
Rows were chosen to be rich in hits. Some 1.3% of all compounds tested hit in one or more screens of this group.
KCNH2 WT inh – inhibitors of human wildtype KCNH2 potassium channel. 340,000 tested, 0.37% active. U2OS, BacMam KCNH2, thallium flux FluxOr; stronger effect = lower value. Q12809. AID 720551. activity change, % at 1.84 µM;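 active means maximum activity change below -70%; inconclusive means maximum activity change between -70% and -50%; inactive means maximum activity change above -50%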; further: on the % scale 0 is the no-effect control and ±100 the full control effect
Target sequence (Q12809 whole entry, looked up): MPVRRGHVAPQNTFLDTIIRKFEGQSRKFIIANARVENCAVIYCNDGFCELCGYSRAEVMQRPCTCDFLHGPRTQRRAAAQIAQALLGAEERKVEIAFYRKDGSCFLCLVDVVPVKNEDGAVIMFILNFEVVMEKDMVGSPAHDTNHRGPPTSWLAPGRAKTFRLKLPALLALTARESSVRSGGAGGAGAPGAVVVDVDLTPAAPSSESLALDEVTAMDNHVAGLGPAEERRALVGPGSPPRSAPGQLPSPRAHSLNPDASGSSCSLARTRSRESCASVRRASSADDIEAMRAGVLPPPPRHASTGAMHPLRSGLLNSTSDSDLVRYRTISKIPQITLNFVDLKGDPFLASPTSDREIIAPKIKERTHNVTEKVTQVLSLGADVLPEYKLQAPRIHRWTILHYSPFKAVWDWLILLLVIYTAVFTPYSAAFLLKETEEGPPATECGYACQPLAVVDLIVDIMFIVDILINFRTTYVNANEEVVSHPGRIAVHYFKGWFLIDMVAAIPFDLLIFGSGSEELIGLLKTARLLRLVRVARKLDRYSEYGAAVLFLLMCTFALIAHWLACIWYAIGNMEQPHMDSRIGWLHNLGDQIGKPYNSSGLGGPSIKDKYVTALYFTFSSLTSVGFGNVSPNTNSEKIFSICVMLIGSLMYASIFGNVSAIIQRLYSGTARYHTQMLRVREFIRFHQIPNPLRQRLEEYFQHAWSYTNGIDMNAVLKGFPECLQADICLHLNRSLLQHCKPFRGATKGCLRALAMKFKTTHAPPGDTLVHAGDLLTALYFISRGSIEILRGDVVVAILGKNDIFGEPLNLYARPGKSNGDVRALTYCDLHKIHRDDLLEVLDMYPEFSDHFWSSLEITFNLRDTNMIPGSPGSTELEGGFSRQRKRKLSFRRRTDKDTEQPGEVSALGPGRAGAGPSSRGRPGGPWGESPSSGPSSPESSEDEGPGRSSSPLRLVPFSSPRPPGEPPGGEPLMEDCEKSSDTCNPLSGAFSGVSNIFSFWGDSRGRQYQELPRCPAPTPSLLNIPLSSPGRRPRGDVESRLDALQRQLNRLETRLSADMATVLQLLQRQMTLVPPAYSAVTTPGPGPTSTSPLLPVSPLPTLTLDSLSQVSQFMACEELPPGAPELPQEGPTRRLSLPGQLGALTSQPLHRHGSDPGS
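U2OS cells were transduced with wild-type KCNH2 virus (2.03 x 10^8 / mL) for 4 h at room temperature, then cultured overnight at 37 C. Thallium flux was read with FluxOr dye. Rate constants were normalized to DMSO controls.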
TRPV1 PAM – human TRPV1 potentiation; 320,000 tested, 0.02% active; potentiation, % at 8.33 µM; TRPV1-expressing cells, Fluo-8 calcium influx, capsaicin EC20 potentiation; Q8NER1; AID 540277; in the data active means potentiation above about 80%; inconclusive means between about 30% and that limit; further: 0% is about no effect
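Fluo-8 calcium influx in TRPV1-expressing cells, kinetic read (ex 480/em 520 nm). Compound added and read 3 min for agonist activity, followed by capsaicin at EC20 final and 2 min further read for enhancement.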
MBNL1-CUG inh – MBNL1-poly(CUG) RNA binding inhibition | TR-FRET MBNL1-His/biotin-(CUG)12 binding, 665/545 ratio | Q9NR56 | Potency, µM (highest dose often 57.5 µM), for the others: at the highest dose activity change, negative = inhibition, most hits filed as inhibitors | AID 2675 | 280,000 tested, 0.036% active; active means well fitted inhibition curve with a large enough effect in the signal ratio, with a control signal flat, not every such curve was filed as active; inconclusive means small, poorly fitted or top-dose-only effect, or effect the other way, or a change in a side signal; inactive means no such curve, though single readings can be large or run the other way; the % refers to the signal ratio; further: potency means the concentration at half of the fitted maximal effect; on the % scale 0 is the no-effect control and ±100 the full control effect
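Compounds (final 92 nM to 58 uM) are added to His-tagged MBNL1 and biotin-(CUG)12, then terbium anti-His antibody and streptavidin-XL665 (5 nM final). After 60 min at room temperature, the 665/545 nm ratio is read.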
TRPV1 agonist – agonists of human vanilloid receptor 1 (TRPV1) | TRPV1-expressing cells, Fluo-8 calcium influx, agonist mode | activation, % at 8.33 µM | 320,000 tested, 0.19% active; in the data active means activation above about 80%; inconclusive means between about 30% and that limit; further: 0% is about no effect
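Fluo-8 calcium influx in TRPV1-expressing cells, kinetic read (ex 480/em 520 nm). Compound added and read 3 min for agonist activity, followed by capsaicin at EC20 final and 2 min further read for enhancement.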
KCNH2 3.1 block – KCNH2 3.1 (human) potassium channel inhibition. U2OS KCNH2 3.1, thallium flux FluxOr; stronger effect = lower value. activity change, % (tested at about 1.8 µM). 340,000 tested, 0.95% active. AID 720553;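 active means maximum activity change below -70%; inconclusive means maximum activity change from -70% to -50%; inactive means maximum activity change above -50%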;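 further: thallium influx rate constant from kinetic fluorescence after stimulation buffer; on the % scale 0 is the no-effect control and ±100 the full control effect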
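Normalized rate constant (relative to positive and negative DMSO controls) derived from a 2 min kinetic fluorescence read after stimulation; U2OS cells expressing the 3.1 isoform via virus at 1.77 x 10^8 /mL.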
* = called active by the depositor.

How did CCOc1ncccc1C(=O)NCc1ccc(OC)c(OC)c1 do in these assays?
KCNH2 WT inh: -6; TRPV1 PAM: 10; MBNL1-CUG inh: 25%; TRPV1 agonist: -2; KCNH2 3.1 block: -102*

What do the screens show for `c1ccc(CN2CCN(c3ncnc4c3[nH]c3ccccc34)CC2)cc1`?
KCNH2 WT inh: -18; TRPV1 PAM: -34; MBNL1-CUG inh: -5%; TRPV1 agonist: 80*; KCNH2 3.1 block: -25

How did COc1ccc(NC(=O)c2ccc(-c3ccccc3)cc2)cc1S(=O)(=O)N1CCOCC1 do in these assays?
KCNH2 WT inh: 1; TRPV1 PAM: -4; MBNL1-CUG inh: -11%; TRPV1 agonist: -2; KCNH2 3.1 block: -71*

What do the screens show for `C/C=C/C=C/C(=O)[C@@H]1[C@@H]([C@]2(C)OC(=O)C(C)=C2O)[C@H]2/C(=C(O)/C=C/C=C/C)C(=O)[C@]1(C)C(=O)C2(C)O` (some centres not stated)?
KCNH2 WT inh: 2; TRPV1 PAM: inconclusive; MBNL1-CUG inh: 2%; TRPV1 agonist: -3; KCNH2 3.1 block: -3

How did Cc1cccc(OCC(O)Cn2c(=N)n(Cc3ccccc3)c3ccccc32)c1 (configuration not stated) do in these assays?
KCNH2 WT inh: 4; TRPV1 PAM: 17; TRPV1 agonist: 3; KCNH2 3.1 block: -5

What do the screens show for `Clc1ccc2nc(C3CCN(Cc4nnnn4C4CCCCC4)CC3)[nH]c2c1`?
KCNH2 WT inh: -5; TRPV1 PAM: -7; MBNL1-CUG inh: -10%; TRPV1 agonist: -1; KCNH2 3.1 block: -28

Results for COc1ccc(CCNCC(=O)Nc2ccc(C)c(S(=O)(=O)N(C)C)c2)cc1OC ?
KCNH2 WT inh: -1; KCNH2 3.1 block: 2

What do the screens show for `CCc1nc(Nc2ccc(F)cc2)c2oc3ccccc3c2n1`?
KCNH2 WT inh: 13; TRPV1 PAM: 5; MBNL1-CUG inh: -3%; TRPV1 agonist: inconclusive; KCNH2 3.1 block: 4

How did O=C(CSc1nc(C2CC2)nc2ccccc12)N1CCc2ccccc21 do in these assays?
KCNH2 WT inh: 0; KCNH2 3.1 block: 6

What do the screens show for `CC(C)(C)c1ccc2c(c1)OC(C(=O)N/N=C\c1ccncc1)CO2` (configuration not stated)?
KCNH2 WT inh: 10; TRPV1 PAM: -5; MBNL1-CUG inh: 3%; TRPV1 agonist: 109*; KCNH2 3.1 block: -33

How did Cc1ccc(S(=O)(=O)N2CCN(C(=O)COC(=O)/C=C/c3ccc(OC(F)F)cc3)CC2)cc1 do in these assays?
KCNH2 WT inh: -5; KCNH2 3.1 block: -15

What do the screens show for `CCn1c(C(=O)NC2CCC(C)CC2)cc2sccc21` (configuration not stated)?
KCNH2 WT inh: -233*; TRPV1 PAM: -6; MBNL1-CUG inh: -3%; TRPV1 agonist: inconclusive; KCNH2 3.1 block: -2

Results for COc1cccc(CCNC(=O)CCc2nnc(-c3cc(C)oc3C)o2)c1 ?
KCNH2 WT inh: 4; TRPV1 PAM: 101*; MBNL1-CUG inh: -2%; TRPV1 agonist: 3; KCNH2 3.1 block: 12

What do the screens show for `CC1CCCCN1S(=O)(=O)c1ccc(N(C(=O)c2cnccn2)C(C(=O)NC2CCCC2)c2cccs2)cc1` (configuration not stated)?
KCNH2 WT inh: 13; TRPV1 PAM: 1; TRPV1 agonist: 3; KCNH2 3.1 block: 2

Results for CCN(CC)C(=O)C1=C(C)N(CCC2=CCCCC2)C(=O)C(CC(=O)NC(c2ccccc2)c2ccccc2)C1 (configuration not stated) ?
KCNH2 WT inh: -88*; KCNH2 3.1 block: -15

What do the screens show for `Cc1ccc(CN2CCC(C(=O)c3ccc(F)cc3)CC2)cc1`?
KCNH2 WT inh: 6; KCNH2 3.1 block: -75*

Results for COc1ccccc1N1CCN(C2CCCN(C(=O)c3cc(C4CC4)on3)C2)CC1 (configuration not stated) ?
KCNH2 WT inh: 0; TRPV1 PAM: -3; MBNL1-CUG inh: -2%; TRPV1 agonist: 6; KCNH2 3.1 block: -2

Results for CCC(Oc1ccccc1)C(=O)N1CCN(C(=O)C(CC)Oc2ccccc2)CC1 (configuration not stated) ?
KCNH2 WT inh: 18; TRPV1 PAM: -9; MBNL1-CUG inh: -10%; TRPV1 agonist: -1; KCNH2 3.1 block: 0

What do the screens show for `COc1cccc(OC)c1OCCCN1CCC(Cc2ccccc2)CC1`?
KCNH2 WT inh: -10; TRPV1 PAM: -32; MBNL1-CUG inh: -1%; TRPV1 agonist: 3; KCNH2 3.1 block: -70*

What do the screens show for `CCn1c(/C(C#N)=N/O)nc2ccccc21`?
KCNH2 WT inh: -115*; TRPV1 PAM: inconclusive; MBNL1-CUG inh: -11%; TRPV1 agonist: -4; KCNH2 3.1 block: -81*

Results for CCn1c(=O)cc(OCC(=O)NCCCN2CCC(C)CC2)c2ccccc21 ?
KCNH2 WT inh: -23; TRPV1 PAM: -17; MBNL1-CUG inh: 4%; TRPV1 agonist: -1; KCNH2 3.1 block: -77*

Results for O=C(c1cc(-c2cccc(O)c2)on1)N1CCCCC1 ?
KCNH2 WT inh: -2; TRPV1 PAM: 10; MBNL1-CUG inh: inconclusive; TRPV1 agonist: 7; KCNH2 3.1 block: 3

Results for COc1ccc(Cn2nnnc2C(c2cccs2)N2CCN(c3ccccc3)CC2)cc1 (configuration not stated) ?
KCNH2 WT inh: 2; TRPV1 PAM: -7; MBNL1-CUG inh: -7%; TRPV1 agonist: -1; KCNH2 3.1 block: 1

Results for O=C(Nc1ccc(Oc2c(F)c(F)c(F)c(F)c2F)cc1)OC1CCN2Cc3ccccc3N=C12 (configuration not stated) ?
KCNH2 WT inh: -83*; TRPV1 PAM: 11; MBNL1-CUG inh: -4%; TRPV1 agonist: -11; KCNH2 3.1 block: -100*

How did CC(C)OCCCNC(=O)C1CCC(CNS(=O)(=O)c2ccccc2)CC1 (configuration not stated) do in these assays?
KCNH2 WT inh: 5; TRPV1 PAM: 6; MBNL1-CUG inh: -10%; TRPV1 agonist: -1; KCNH2 3.1 block: -85*

How did CC1CCC(N2CCN(c3ccc([N+](=O)[O-])cc3)CC2)CC1 (configuration not stated) do in these assays?
KCNH2 WT inh: inconclusive; TRPV1 PAM: -22; MBNL1-CUG inh: inconclusive; TRPV1 agonist: 3; KCNH2 3.1 block: -112*

What do the screens show for `COc1ccc(C(=O)NC2CC2)cc1OC1CCN(Cc2ccc(F)cc2Cl)CC1`?
KCNH2 WT inh: -75*; KCNH2 3.1 block: -93*

How did Cc1ccc(S(=O)(=O)Nc2cc(-c3ccccc3)nn2C)cc1 do in these assays?
KCNH2 WT inh: -5; TRPV1 PAM: -1; MBNL1-CUG inh: -6%; TRPV1 agonist: 1; KCNH2 3.1 block: -29

What do the screens show for `Cc1ccc(C(=O)NNC(=O)c2n[nH]c(=O)c3ccccc23)cc1C`?
KCNH2 WT inh: 6; TRPV1 PAM: -4; TRPV1 agonist: 1; KCNH2 3.1 block: -79*
